Here are results for one sequence from publication PMC7862700, “An all-to-all approach to the identification of sequence-specific readers for epigenetic DNA modifications on cytosine”.

Test in all cases: DAPPL (digital affinity profiling via proximity ligation, sequencing); 10 mM Tris-HCl pH 7.5, 50 mM NaCl, 1 mM DTT, 4% glycerol, room temperature, 30 min; GST-TFs on glutathione beads, 16-mer random dsDNA library, 0.1% formaldehyde crosslink after washing; high values mean tight binding
Common to all, as to conditions: protein: recombinant; tags: N-terminal GST; dsDNA, one strand shown

One test deals with T1, ETV2 (Homo sapiens, UniProt O00321 1-342).
T1 sequence: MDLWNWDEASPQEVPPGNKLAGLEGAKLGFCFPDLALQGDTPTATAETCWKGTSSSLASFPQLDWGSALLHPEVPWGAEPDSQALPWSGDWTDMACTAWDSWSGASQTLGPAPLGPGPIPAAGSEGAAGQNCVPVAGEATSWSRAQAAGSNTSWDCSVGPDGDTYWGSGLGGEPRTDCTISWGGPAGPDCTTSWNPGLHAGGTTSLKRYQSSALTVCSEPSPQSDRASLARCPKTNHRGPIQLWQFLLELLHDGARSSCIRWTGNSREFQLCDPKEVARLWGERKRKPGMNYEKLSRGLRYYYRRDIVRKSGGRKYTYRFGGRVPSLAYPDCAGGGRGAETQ
The essentials: (§1)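 GST fusions of human transcription factors were expressed in yeast and captured with glutathione beads. Once given DNA barcodes and pooled alongside a tag-only sample, they were incubated for 30 min at room temperature with 200 nmole of a random double-stranded 16-mer DNA library in Tris/NaCl/DTT/glycerol buffer, then washed, crosslinked (0.1% formaldehyde), proximity-ligated, PCR-amplified and sequenced on an Illumina NextSeq500. The binding signal of each hexamer is its read frequency for a factor divided by its frequency for the tag-only sample.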

The next test addresses T2, ELF3 (Homo sapiens, UniProt P78545 1-371).
T2 sequence: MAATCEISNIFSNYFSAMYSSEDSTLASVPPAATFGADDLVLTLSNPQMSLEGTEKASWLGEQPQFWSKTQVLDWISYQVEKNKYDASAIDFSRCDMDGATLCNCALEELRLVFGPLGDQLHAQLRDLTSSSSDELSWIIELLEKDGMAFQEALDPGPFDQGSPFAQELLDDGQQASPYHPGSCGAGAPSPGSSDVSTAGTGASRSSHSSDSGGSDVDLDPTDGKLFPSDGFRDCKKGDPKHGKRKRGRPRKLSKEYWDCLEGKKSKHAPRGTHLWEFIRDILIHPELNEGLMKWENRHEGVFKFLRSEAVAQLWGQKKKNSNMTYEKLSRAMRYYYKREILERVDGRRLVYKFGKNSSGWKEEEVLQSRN
The essentials:
as §1

Another test deals with ETV1 (Homo sapiens, UniProt P50549 1-477). Summed up: as §1
The next test concerns the target T3, ERF (Homo sapiens, UniProt P50548 1-548).
T3 sequence: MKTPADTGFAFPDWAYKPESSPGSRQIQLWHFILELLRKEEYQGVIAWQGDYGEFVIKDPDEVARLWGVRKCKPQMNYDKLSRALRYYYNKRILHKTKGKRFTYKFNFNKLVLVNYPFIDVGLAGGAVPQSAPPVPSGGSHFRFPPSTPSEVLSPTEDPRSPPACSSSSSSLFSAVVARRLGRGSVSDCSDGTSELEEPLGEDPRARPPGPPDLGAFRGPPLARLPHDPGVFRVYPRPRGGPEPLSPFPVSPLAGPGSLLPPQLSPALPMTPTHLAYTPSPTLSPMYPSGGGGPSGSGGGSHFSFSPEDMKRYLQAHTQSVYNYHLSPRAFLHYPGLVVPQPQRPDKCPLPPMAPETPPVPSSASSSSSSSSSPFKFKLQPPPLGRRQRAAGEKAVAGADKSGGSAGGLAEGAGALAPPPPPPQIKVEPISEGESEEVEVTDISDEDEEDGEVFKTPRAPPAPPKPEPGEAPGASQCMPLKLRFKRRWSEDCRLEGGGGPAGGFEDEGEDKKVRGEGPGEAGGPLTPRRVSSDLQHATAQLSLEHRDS
The essentials:
as §1

For the next test, the target named is T4, ETV3L (Homo sapiens, UniProt Q6ZN32 1-361).
T4 sequence: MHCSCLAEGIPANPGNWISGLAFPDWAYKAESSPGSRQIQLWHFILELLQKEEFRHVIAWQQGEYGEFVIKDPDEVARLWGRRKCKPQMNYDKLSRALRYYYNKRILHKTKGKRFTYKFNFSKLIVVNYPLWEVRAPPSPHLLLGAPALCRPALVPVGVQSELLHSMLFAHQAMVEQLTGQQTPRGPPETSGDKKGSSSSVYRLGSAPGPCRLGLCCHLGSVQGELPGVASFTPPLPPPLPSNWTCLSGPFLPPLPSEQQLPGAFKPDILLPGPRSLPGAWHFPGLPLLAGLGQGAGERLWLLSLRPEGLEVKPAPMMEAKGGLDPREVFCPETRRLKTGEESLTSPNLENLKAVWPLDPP
The essentials: as §1

For the next test, the target named is T5, ETS2 (Homo sapiens, UniProt P15036 1-469).
T5 sequence: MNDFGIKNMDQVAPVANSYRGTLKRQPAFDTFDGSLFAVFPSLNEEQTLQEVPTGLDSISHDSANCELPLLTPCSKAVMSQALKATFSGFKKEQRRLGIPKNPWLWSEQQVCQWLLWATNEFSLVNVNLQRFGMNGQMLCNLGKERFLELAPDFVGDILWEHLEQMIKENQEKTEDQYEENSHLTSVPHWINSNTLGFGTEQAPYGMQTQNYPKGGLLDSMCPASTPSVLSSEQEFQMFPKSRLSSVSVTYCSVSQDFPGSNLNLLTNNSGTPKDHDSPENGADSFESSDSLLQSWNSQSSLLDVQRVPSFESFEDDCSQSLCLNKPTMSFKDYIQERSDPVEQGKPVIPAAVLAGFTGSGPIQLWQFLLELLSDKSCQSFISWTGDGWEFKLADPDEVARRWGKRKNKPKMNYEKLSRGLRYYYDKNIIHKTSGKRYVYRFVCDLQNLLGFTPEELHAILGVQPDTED
The essentials: as §1

In a further test the target is T6, SPDEF (Homo sapiens, UniProt O95238 1-335).
T6 sequence: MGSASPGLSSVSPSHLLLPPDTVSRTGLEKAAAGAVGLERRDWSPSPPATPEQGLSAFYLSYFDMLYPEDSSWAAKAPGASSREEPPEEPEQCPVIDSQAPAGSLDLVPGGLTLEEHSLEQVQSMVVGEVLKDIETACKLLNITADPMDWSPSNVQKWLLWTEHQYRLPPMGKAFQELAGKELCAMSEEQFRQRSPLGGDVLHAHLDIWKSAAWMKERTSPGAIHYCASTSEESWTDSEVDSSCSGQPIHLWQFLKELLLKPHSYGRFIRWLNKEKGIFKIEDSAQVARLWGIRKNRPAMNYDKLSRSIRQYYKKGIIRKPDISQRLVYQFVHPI
Summed up:
as §1

A further test addresses T7, ETV7 (Homo sapiens, UniProt Q9Y603 1-341).
T7 sequence: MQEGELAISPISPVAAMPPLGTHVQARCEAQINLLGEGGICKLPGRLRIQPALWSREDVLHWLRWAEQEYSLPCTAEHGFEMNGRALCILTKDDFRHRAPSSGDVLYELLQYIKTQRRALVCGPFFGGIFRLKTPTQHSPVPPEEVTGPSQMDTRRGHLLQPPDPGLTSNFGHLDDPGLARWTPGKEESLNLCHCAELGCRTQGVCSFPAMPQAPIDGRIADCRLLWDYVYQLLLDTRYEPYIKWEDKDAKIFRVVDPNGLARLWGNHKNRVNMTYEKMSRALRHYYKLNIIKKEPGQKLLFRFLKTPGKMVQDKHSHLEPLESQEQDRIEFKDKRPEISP
The essentials: as §1

Another test has as its target T8, ETV3 (Homo sapiens, UniProt P41162-2 1-143).
T8 sequence: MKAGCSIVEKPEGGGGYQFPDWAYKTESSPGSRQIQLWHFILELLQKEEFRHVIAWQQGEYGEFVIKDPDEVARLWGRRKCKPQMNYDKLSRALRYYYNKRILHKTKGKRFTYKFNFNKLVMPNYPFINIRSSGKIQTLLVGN
Summed up:
as §1

Another test deals with ETV6 (Homo sapiens, UniProt P41212 1-452). The essentials: as §1
Sequence of ETV6 (P41212 whole entry): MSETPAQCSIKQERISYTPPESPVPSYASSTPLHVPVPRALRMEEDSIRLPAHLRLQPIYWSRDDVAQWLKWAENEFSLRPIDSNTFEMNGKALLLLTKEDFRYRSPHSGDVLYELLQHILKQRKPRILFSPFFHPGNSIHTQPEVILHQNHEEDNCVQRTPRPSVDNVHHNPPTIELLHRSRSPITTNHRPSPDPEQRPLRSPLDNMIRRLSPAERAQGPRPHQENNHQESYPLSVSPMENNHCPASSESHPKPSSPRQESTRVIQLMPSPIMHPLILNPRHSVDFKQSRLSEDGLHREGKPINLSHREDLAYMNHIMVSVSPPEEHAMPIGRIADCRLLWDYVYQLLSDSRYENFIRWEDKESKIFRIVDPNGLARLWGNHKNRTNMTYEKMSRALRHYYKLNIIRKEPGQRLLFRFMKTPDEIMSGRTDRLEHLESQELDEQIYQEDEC

Sequence of ETV1 (P50549 whole entry): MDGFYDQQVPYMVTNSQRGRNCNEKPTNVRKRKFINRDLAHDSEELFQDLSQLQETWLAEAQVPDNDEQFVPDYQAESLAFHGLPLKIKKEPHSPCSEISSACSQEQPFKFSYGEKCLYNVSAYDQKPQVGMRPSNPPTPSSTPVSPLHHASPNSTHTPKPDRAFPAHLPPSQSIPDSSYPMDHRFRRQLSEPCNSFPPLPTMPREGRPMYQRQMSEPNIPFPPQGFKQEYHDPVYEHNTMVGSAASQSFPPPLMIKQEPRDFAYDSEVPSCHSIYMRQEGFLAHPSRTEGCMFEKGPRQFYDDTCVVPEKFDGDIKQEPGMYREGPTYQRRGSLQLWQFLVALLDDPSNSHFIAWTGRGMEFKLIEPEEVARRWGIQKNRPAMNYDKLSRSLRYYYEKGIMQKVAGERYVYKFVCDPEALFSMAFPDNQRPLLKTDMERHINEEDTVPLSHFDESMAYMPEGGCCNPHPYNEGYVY

Take TGTAAC: the binding signal with ETV2 was 1.21 fold enrichment (6-mer frequency, TF over GST control); in the test with ELF3 it was 1.22 fold enrichment (6-mer frequency, TF over GST control); with ETV1, 1.28 fold enrichment (6-mer frequency, TF over GST control); in the test with ERF, 1.23 fold enrichment (6-mer frequency, TF over GST control); in the test with ETV3L, 1.15 fold enrichment (6-mer frequency, TF over GST control); with ETS2, 1.32 fold enrichment (6-mer frequency, TF over GST control). Further, the binding signal with SPDEF was 1.23 fold enrichment (6-mer frequency, TF over GST control); with ETV7, 1.18 fold enrichment (6-mer frequency, TF over GST control); with ETV3 it was 1.24 fold enrichment (6-mer frequency, TF over GST control); in the test with ETV6, 1.2 fold enrichment (6-mer frequency, TF over GST control).
